# Assay results reported in ChEMBL document CHEMBL4513147, “CO-ADD screening of Armstrong State University (GA, USA) compounds”.
# Potency and affinity values are given separately.
# Test system: Staphylococcus aureus
# Details: Concentration 32 ug.mL-1; ASSAY_TEST Inhibition of Bacterial Growth; detection method Absorption (OD600); MEDIA CAMHB; plate type 384well; NBS; CORNING #3640; time 18 hr
row,SMILES,Inhibition [%]
1,COc1ccc2c(c1)C(=O)C(=Cc1ccccn1)CC2,11.08
2,COc1ccc2c(c1)C(=O)C(=Cc1cccnc1Br)CC2,5.72
3,COc1ccc2c(c1)CCC(=Cc1cccnc1)C2=O,11.8
4,COc1ccc2c(c1)C(O)C(=Cc1cccnc1Cl)CC2 (configuration not stated),5.45
5,COc1ccc2c(c1)CCC(=Cc1ccccn1)C2=O,14.37
6,COc1ccc2c(c1)C(=O)C(=Cc1cccnc1OC)CC2,16.7
7,COc1ccc2c(c1)C(=O)C(=Cc1cccc(C=C3CCc4ccc(OC)cc4C3=O)c1)CC2,5.74
8,Cc1ccc(C=C2CN(C(=O)OC(C)(C)C)C/C(=C\c3ccc(C)cc3C)C2=O)c(C)c1,9.56
9,COc1cc2c(cc1OC)C(=O)C(=Cc1ccoc1)CC2,22.02
10,CC(C)(C)OC(=O)N1CC(=Cc2ccoc2)C(=O)/C(=C/c2ccoc2)C1,3.94
11,COc1ccc2c(c1)C(=O)C(=Cc1cccnc1Cl)CC2,6.88
12,COc1ccc2c(c1)C(=O)C(=Cc1cccnc1)CC2,17.94
13,COc1ccc2c(c1)C(=O)C(=Cc1ccoc1)CC2,24.21
14,COc1ccc2c(c1)CCC(=Cc1ccco1)C2=O,19.21
15,COc1ccc(/C=C/C(=O)c2ccc(OCc3ccc(Br)cc3)cc2)cc1OC,-11.78
16,COc1cccc2c1CCC(=Cc1ccoc1)C2=O,21.03

row,SMILES,Inhibition [%]
1,COc1ccc2c(c1)C(=O)C(=Cc1cccnc1Cl)CC2.Cl,20.04
2,COc1ccc2c(c1)C(=O)C(=Cc1ccco1)CC2,20.52
3,COc1cccc2c1CCC(=Cc1cccc(C=C3CCc4c(OC)cccc4C3=O)c1)C2=O,-26.12
4,COc1ccc2c(c1)C(=O)C(=Cc1cnccc1OC)CC2,16.33
5,COc1cc2c(cc1OC)C(=O)C(=Cc1ccco1)CC2,23.29
6,COc1ccc2c(c1)CCC(=Cc1ccoc1)C2=O,24.71
7,COc1ccc2c(c1)CCC(=Cc1cnccc1OC)C2=O,0.49
8,COc1ccc2c(c1)CCC(=Cc1cncc(Br)c1)C2=O,0.4
9,COc1ccc2c(c1)CCC(=Cc1ccc(OC)nc1)C2=O,-4.04
10,CC(C)(C)OC(=O)N1CC(=Cc2ccco2)C(=O)/C(=C/c2ccco2)C1,17.59
11,COc1ccc2c(c1)CCC(=Cc1cccnc1Br)C2=O,11.61
12,COc1cccc2c1CCC(=Cc1ccco1)C2=O,13.6
13,COc1ccc2c(c1)C(=O)C(=Cc1cncc(Br)c1)CC2,75.2
14,COc1ccc2c(c1)CCC(=Cc1ccncc1)C2=O,16.04
15,COc1ccc2c(c1)CCC(=Cc1cccnc1Cl)C2=O,1.26

# Test system: Escherichia coli
# Details: Concentration 32 ug.mL-1; ASSAY_TEST Inhibition of Bacterial Growth; detection method Absorption (OD600); MEDIA CAMHB; plate type 384well; NBS; CORNING #3640; time 18 hr
row,SMILES,Inhibition [%]
1,COc1ccc2c(c1)C(=O)C(=Cc1ccccn1)CC2,3.58
2,COc1ccc2c(c1)C(=O)C(=Cc1cccnc1Br)CC2,0.26
3,COc1ccc2c(c1)CCC(=Cc1cccnc1)C2=O,5.55
4,COc1ccc2c(c1)C(O)C(=Cc1cccnc1Cl)CC2 (configuration not stated),4.12
5,COc1ccc2c(c1)CCC(=Cc1ccccn1)C2=O,1.84
6,COc1ccc2c(c1)C(=O)C(=Cc1cccnc1OC)CC2,4.57
7,COc1ccc2c(c1)C(=O)C(=Cc1cccc(C=C3CCc4ccc(OC)cc4C3=O)c1)CC2,2.05
8,Cc1ccc(C=C2CN(C(=O)OC(C)(C)C)C/C(=C\c3ccc(C)cc3C)C2=O)c(C)c1,-6.82
9,COc1cc2c(cc1OC)C(=O)C(=Cc1ccoc1)CC2,2.08
10,CC(C)(C)OC(=O)N1CC(=Cc2ccoc2)C(=O)/C(=C/c2ccoc2)C1,-5.28
11,COc1ccc2c(c1)C(=O)C(=Cc1cccnc1Cl)CC2,-2.48
12,COc1ccc2c(c1)C(=O)C(=Cc1cccnc1)CC2,4.25
13,COc1ccc2c(c1)C(=O)C(=Cc1ccoc1)CC2,0.87
14,COc1ccc2c(c1)CCC(=Cc1ccco1)C2=O,7.9
15,COc1ccc(/C=C/C(=O)c2ccc(OCc3ccc(Br)cc3)cc2)cc1OC,-9.61
16,COc1cccc2c1CCC(=Cc1ccoc1)C2=O,-0.51

row,SMILES,Inhibition [%]
1,COc1ccc2c(c1)C(=O)C(=Cc1cccnc1Cl)CC2.Cl,2.21
2,COc1ccc2c(c1)C(=O)C(=Cc1ccco1)CC2,4.79
3,COc1cccc2c1CCC(=Cc1cccc(C=C3CCc4c(OC)cccc4C3=O)c1)C2=O,-22.27
4,COc1ccc2c(c1)C(=O)C(=Cc1cnccc1OC)CC2,1.39
5,COc1cc2c(cc1OC)C(=O)C(=Cc1ccco1)CC2,6.96
6,COc1ccc2c(c1)CCC(=Cc1ccoc1)C2=O,8.45
7,COc1ccc2c(c1)CCC(=Cc1cnccc1OC)C2=O,-6.17
8,COc1ccc2c(c1)CCC(=Cc1cncc(Br)c1)C2=O,-0.04
9,COc1ccc2c(c1)CCC(=Cc1ccc(OC)nc1)C2=O,1.52
10,CC(C)(C)OC(=O)N1CC(=Cc2ccco2)C(=O)/C(=C/c2ccco2)C1,1.8
11,COc1ccc2c(c1)CCC(=Cc1cccnc1Br)C2=O,-5.29
12,COc1cccc2c1CCC(=Cc1ccco1)C2=O,5.5
13,COc1ccc2c(c1)C(=O)C(=Cc1cncc(Br)c1)CC2,2
14,COc1ccc2c(c1)CCC(=Cc1ccncc1)C2=O,3.11
15,COc1ccc2c(c1)CCC(=Cc1cccnc1Cl)C2=O,-0.89
